Screening data deposited in PubChem BioAssay by University of Kansas High Throughput Screening Laboratory.
Only some compounds are listed: those with a hit (about 3.5% of all), similar ones and a draw of the others.
Pf apPOL block: Pf-apPOL DNA polymerase inhibition | Recombinant Pf-apPOL, molecular beacon fluorescence, 1.5 h | inhibition, % at 10 µM | 0.25% of 210,000 active | AID 1794808
mHTT-CaM PPI inh: disrupts binding of mutant huntingtin to calmodulin | AlphaScreen His-mHTT/GST-CaM binding, luminescence | inhibition, % at 15 µM | P42858 | AID 1671202 | 3.6% of 190,000 active;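 also: 0% = both proteins with DMSO and 100% = one protein alone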
* = called active by the depositor; nt = no result given; ! = not active in a repeat. Rule as the data show it: active = inhibition above about 50%; inactive = the rest.

SMILES | Pf apPOL block | mHTT-CaM PPI inh
COc1ccc2c(c1)CN1CN(Cc3ccccc3)S(=O)(=O)CC21 (stereo unspecified) | -5 | -8
COc1ccc(C(CCN2CCCC(C)C2)c2c(OC)cc(OC)c3c2OC(=O)CC3c2cc(OC)c(OC)c(OC)c2)cc1 (stereo unspecified) | -2 | 54*
COc1ccc(C2=NC3(CCCCC3)N(CC(=O)Nc3ccc(F)c(F)c3)C2=O)cc1 | -6 | 98*
Cc1ccc(NC(=O)c2csc(-c3ccc(N4CCCC4)nc3)n2)cc1 | 0 | -10
Cc1cccc(C(=O)N2CCN(C)CC2)c1 | 1 | 0
O=C(O)c1cccc2c1NC(c1ccccc1[N+](=O)[O-])C1CC=CC21 (stereo unspecified) | -9 | 92*
O=Cc1ccccc1OCc1ccc([N+](=O)[O-])cc1 | -3 | -3
O=C(/C=C/c1ccc(-c2ccc(F)cc2)o1)c1cccs1 | -1 | 91*
CCC(=O)NCc1nc2c(n1C)CN(S(=O)(=O)c1ccc(C(C)C)cc1)CC2 | -5 | 11
CS(=O)(=O)Nc1ccc(Cl)cc1Cl | nt | -2
COc1ccccc1-n1cc2c(c1-c1ccccc1)c(=O)n(C)c(=O)n2C | -8 | 26
C=CCn1c(=N)c(S(=O)(=O)c2ccc(Cl)cc2)cc2c(=O)n3cccc(C)c3nc21 | -1 | -5
CC1(C)CC(=O)C2=C(C1)Nc1ccccc1NC2c1ccc(-c2ccc([N+](=O)[O-])cc2)o1 (stereo unspecified) | -1 | 73*
Cc1ccc(C(=O)Nc2c3c(nn2-c2ccc(C)cc2C)CSC3)cc1 | -8 | 32
O=C1C(=Cc2cc(Cl)cc3c2OCOC3)Oc2c1ccc(O)c2CN1CCOCC1 | 4 | 9
Cc1ccc2c(c1)/C(=C/c1ccc(Cl)cc1)C(=O)N2 | -2 | 36
CCN1c2cc(C)ccc2-n2cccc2C12CCN(C(=O)c1ccccc1OC)CC2 | -4 | 9
C/C(=C\C(=O)c1ccc(C)cc1)Nc1ccccc1O | -1 | 26
CCCCC1(C)OC(=O)C(=Cc2ccc(N(CC)CC)cc2)C(=O)O1 (stereo unspecified) | 4 | 3
Cc1cccc(NS(=O)(=O)c2ccc(NS(C)(=O)=O)cc2)c1 | -6 | 0
Cc1ccc(OCCSc2nc3ccccc3c(=O)[nH]2)cc1 | -2 | -2
O=C(Nc1cccc(F)c1)C1CCCN(C(=O)c2ccccc2F)C1 (stereo unspecified) | -8 | 30
O=[N+]([O-])c1ccccc1CN1CCOCC1 | 3 | 2
COCCn1cc2c3c(cccc31)CN(C(=O)c1ccccc1)CC2 | -2 | 40
Oc1ccccc1C(Nc1nccs1)c1ccc2cccnc2c1O (stereo unspecified) | -9 | 100*
SMILES | Pf apPOL block | mHTT-CaM PPI inh
CC(=O)c1c(C)oc2c1c1c(c3ccccc32)OCN(C2CCCCC2)C1 | 1 | 6
CC(C)CC1C(=O)N(Cc2cn(CCC3OCCCO3)nn2)CCS(=O)(=O)N1Cc1ccc(-c2ccc(Cl)c(Cl)c2)cc1 (stereo unspecified) | -4 | 60*
COc1ccc(C)cc1-n1cnc2cc(C(=O)NC3CCCCC3C)ccc21 (stereo unspecified) | -2 | 66*
CC(=O)Nc1ccccc1/C=C/c1ccc2cccc(O)c2n1 | 4 | 26
Oc1oc(-c2ccc(Cl)cc2)nc1C=Nc1ccc(Cl)cc1Cl | 28 | 5
Cc1ccc2c(C(=O)NCc3ccccc3Cl)cc(NC(=O)C(C)C)cc2n1 | 0 | 58*
CCN(CC)c1ccc(Nc2nc(-c3ccncc3)cs2)cc1 | -4 | 85*
COc1cc(/C=C2/C(=O)N(c3ccccc3)N=C2C)cc([N+](=O)[O-])c1O | 1 | 57*
COc1cc(-c2cc(C(=O)O)c3cc(Br)ccc3n2)cc(OC)c1OC | -10 | 8
COC(=O)c1ccccc1NC(=O)CCC(=O)N1CCCn2nc(C)cc21 | 0 | 1
Cc1cccc(C2=N/C(=C\c3ccccc3Cl)C(=O)O2)c1 | 6 | 6
Fc1cccc2c1NC(c1ccc(Br)cc1)C1CC=CC21 (stereo unspecified) | 4 | 40
Cc1ccccc1C1C2=C(CC(C)(C)CC2=O)Nc2ncnn21 (stereo unspecified) | -5 | -4
Cn1c(=O)c(I)c(O)c2ccccc21 | 2 | nt
O=C(c1ccc([N+](=O)[O-])cc1)N1CCN(c2ccc(Cl)cc2)CC1 | 0 | 5
Cc1ccc(C(=O)N2CCC(c3nc(CCNC(=O)C4CC4)cs3)CC2)c(C)c1 | 1 | 10
O=C(Nc1cccc(-c2nc3ncccc3o2)c1)c1cccc(Cl)c1Cl | -8 | 20
CCc1cccc(C)c1-n1nnnc1C(C)(C)Nc1ccccc1 | -3 | -1
NC(=Nc1csc(C(F)(F)F)c1-c1ccccc1)N1CCCCC1 | -1 | nt
CC1Oc2ccccc2C=C1C=CC(=O)O (stereo unspecified) | -9 | -2
CC(=O)Nc1ccc(C(=O)NCc2cccc(F)c2)c(N2CCOCC2)c1 | -3 | -3
O=C(Cc1csc(NC(=O)c2cnccn2)n1)NCCOc1ccc(F)cc1 | -4 | -2
C(=Nc1c2ccccc2nc2ccccc12)c1cccc2c1OCOC2 | nt | -3
COc1ccc(N2CC(c3nnc(NC(=O)c4ccc(Cl)cc4)o3)CC2=O)cc1 (stereo unspecified) | -5 | -2
O=C(NCc1ccc2c(c1)OCO2)c1ccc2nc(-c3ccccn3)c(-c3ccccn3)nc2c1 | 61* | 8
SMILES | Pf apPOL block | mHTT-CaM PPI inh
Cc1cccc(N2CCN(C(=O)c3ccc4nc(-c5ccco5)c(-c5ccco5)nc4c3)CC2)c1C | 0 | 78*
O=C1OC(c2ccccc2F)=N/C1=C/c1ccc(Cl)c(Cl)c1 | 2 | 21
CCn1c(N2CCC(C(=O)NCc3ccc4c(c3)OCO4)CC2)cc(=O)n(C)c1=O | -3 | 42
O=C(O)c1cc(-c2ccccc2)nc2ccccc12 | -1 | -2
Cc1c(C)c2cc3c(-c4ccccc4)coc3cc2oc1=O | 60* | -7
CCCCC1(CC(=O)Nc2ccc(F)cc2)C(=O)N(c2ccccc2)N(c2ccccc2)C1=O | -1 | 98*
O=C(c1cc2c(s1)CN(C1CCCC1)C2)N1CCN(c2ccccc2F)CC1 | -2 | 0
O=C(c1ccc(Cl)c(Cl)c1)N1CCC(=O)N([C@H](COCc2ccc(Cl)cc2)Cc2ccccc2)CC1 | 1 | 100*
COc1cc(C=C2Oc3c(ccc4c3CN(CCN3CCOCC3)CO4)C2=O)cc(OC)c1OC | -36 | 89*
Cc1ccnc(N2CCC(C(=O)N3CCN(c4cccc(C)c4C)CC3)CC2)n1 | 1 | -1
CC1=NN(c2cccc(Cl)c2)C(=O)/C1=C/c1ccc(Br)c([N+](=O)[O-])c1 | -3 | 81*
Cc1cccc(NC(=O)c2cccs2)n1 | 0 | nt
Cc1ccnc(N2CCCC(C(=O)N3CCCCCC3)C2)n1 (stereo unspecified) | -4 | -2
Cc1ccc(N=Cc2c(C)n(C)c3ccc([N+](=O)[O-])cc23)cc1C | -2 | 17
COc1ccc(OC)c(NC(=O)N2CC(C)Oc3ccc(C)cc32)c1 (stereo unspecified) | -16 | 62*
COc1ccccc1C1CC(c2cccc(F)c2)=NN1C(=O)CN1CCN(C)CC1 (stereo unspecified) | 0 | 99*
CC(C)(C)NC(=O)CSc1nc(-c2cccs2)cc(C(F)(F)F)c1C#N | -6 | -1
COc1ccc(OCC2c3cc(OC)c(OC)cc3CCN2C(=O)c2ccc(C)cc2)cc1 (stereo unspecified) | 2 | 77*
CCCCN(CC)CCNC(=O)c1cn(CC(C)C)c(=O)c2c1c1ccccc1n2C | 2 | 3
Cc1ccc(N2CCN(C(=O)c3ccc(F)cc3)C(C)C2=O)c(C)c1 (stereo unspecified) | -1 | -5
